# Sampled rows, rich in hits. Any-hit rate of the full collection: about 4%.
# esBAF inh – blocks esBAF chromatin remodeling in mouse ES cells | Bmi1-luciferase knock-in reporter, 24 h; 100% = twice the neutral-well signal | reporter increase, % at 12.5 µM | actives 2% (n = 350,000); in the data active = activation above about 40%; inconclusive = no clear call, values can overlap the other calls;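 note: 0% = median of the plate's neutral control wells and 100% = double that signal; a rise in the Bmi1 reporter signal indicates esBAF inhibition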
# Statin myotox sup – suppressors of simvastatin-induced myotoxicity in C2C12 myotubes; ATP luminescence, 48 h; scaled: DMSO 0, geranylgeraniol control 100; rescue of ATP level, % at 7.49 µM; AID 602340; actives 0.78% (n = 330,000);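 active = mean ATP rescue above about 67%, or every replicate alone reaching that limit, limit read from the data, passing the limit was not always enough; inconclusive = no clear call, values can overlap the other calls; inactive = mean under the limit and some replicate under it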;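 note: myotubes were challenged with 10 µM simvastatin during compound exposure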
# Wnt act – activates Wnt/beta-catenin signaling in a reporter cell assay; actives 1.2% (n = 300,000); activator, plate reader; activation, % at 9.35 µM; AID 743398; in the data active = activation above about 30%, passing the limit was not always enough; inconclusive = no clear call, values can overlap the other calls;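 note: 0% = neutral control wells and 100% = positive control wells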
# TRPM1 prom inh – MITF TRPM1 promoter inhibition in SK-MEL-5 cells; SK-MEL-5 TRPM1 promoter luciferase, 24 h; inhibition, % at 12.5 µM; actives 0.83% (n = 330,000);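 active = mean inhibition across replicates of 60% or more, whatever share of single replicates reaches that level; inconclusive = some that reach 60%, reason not given; inactive = mean inhibition across replicates below 60%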
# EBV LMP1 NFkB – inhibitors of Epstein-Barr LMP1-induced NF-kappaB reporter; LMP1-induced NF-kappaB luciferase reporter cells, luminescence; actives 0.69% (n = 350,000); inhibition, % at 12.5 µM; in the data active = inhibition above about 41%; inconclusive = no clear call, values can overlap the other calls;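 note: 0% = neutral control wells and 100% = reference inhibitor control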
# MITF TRPM1 HTS – increases MITF-driven TRPM1 promoter luciferase signal; actives 0.75% (n = 300,000); SK-MEL-5 TRPM1-promoter luciferase, 24 h; % of positive control, neutral wells = 0; activation, % at 12.5 µM;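 active = mean activation of at least 80% with every replicate also reaching 80%; inconclusive = mean reaches 80% but some replicate falls short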;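 note: 0% = neutral control wells and 100% = parthenolide positive control wells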
# Numbers without * were called inactive; ? = inconclusive; . = not tested or not shown.
SMILES,esBAF inh,Statin myotox sup,Wnt act,TRPM1 prom inh,EBV LMP1 NFkB,MITF TRPM1 HTS
CCOc1ccc(CCNC(=O)CCc2c(C)nc3ncnn3c2C)cc1OCC,12,.,19,9,0,.
O=C(NCc1ccccc1)c1ccc(-c2cn[nH]c2)c2ccoc12,57*,-7,10,.,.,.
CCCSCCCNC(=O)c1ccc(NC(=O)C2=CSCCO2)cc1,55*,3,0,-33,-8,8
COc1ccccc1CC(=O)Nc1cc(OC)c(NC(=O)c2ccccc2)cc1OC,-3,-42,3,1,3,-4
CC(C)c1ccc(NC(=O)c2csnn2)cc1,-12,11,20,-83,-9,84*
Cc1ccc(-c2nc(NCc3ccco3)c3ccccc3n2)cc1,31,-6,15,-16,-14,16
Cc1cccc(-c2nsc(SCC(=O)N3CCCC3)n2)c1,.,.,29,-75,-13,89*
C#CCOCCOCCOCCNc1nc(N2CCN(C(=O)CCCCCCCCCCNC(=O)[C@H](CCCCN)n3cc(CCO)nn3)CC2)nc(N2CCN(C(=O)CCCCCCCCCCNC(=O)[C@@H]([C@H](C)O)n3cc(C)nn3)CC2)n1,-4,8,.,5,-6,-7
Cc1ccc(C(=O)O)cc1NC(=S)NC(=O)c1ccc(-c2ccc(Cl)cc2)o1,.,.,2,-8,2,7
CN(CCc1cn[nH]c1)C(=O)CC1C(=O)NCCN1Cc1ccccc1C(F)(F)F (stereo unspecified),.,.,-1,-4,-4,2
C[C@@H](C(=O)Nc1ccccc1N1CCOCC1)N1C(=O)C2CC=CCC2C1=O (stereo partly specified),-5,-10,.,-1,0,1
Cc1ccc(NC(=O)COc2ccc3c(c2)OCO3)c(Cl)c1,48*,-1,41*,-97,-63,98*
O=C(NCCN1CCOCC1)c1c(O)nc2ccccn2c1=O,-1,-1,0,-7,-8,10
CCOc1ccc(C2=CC(=O)C[C@H](c3ccc(OC)cc3)C2)cc1,76*,-42,12,.,-11,.
Cc1ccc(C(=O)Nc2cccc(O)c2)cc1S(=O)(=O)N1CCCCCC1,57*,-24,20,-100,-12,?
CCOc1ccc(-c2nc3n(c(=O)c2C#N)CCCS3)cc1,13,103*,.,-4,13,3
COC(=O)C1CCN(C(=O)Cc2ccccc2OC)CC1,.,.,0,-1,-13,4
N=C1N(/N=C/c2ccccc2)C(=Nc2ccccc2)C(=S)N1c1ccccc1,60*,1,.,-58,-18,.
Cc1ccc2nc(NC(=O)Cc3cccs3)sc2c1,38,16,.,-45,-29,47
Cc1ccnc(NC(=O)CCNC(=O)c2ccccc2Cl)c1,46*,-2,3,-24,-24,20
CN1c2ccsc2/C(=N/Nc2ccc(F)cc2)CS1(=O)=O,64*,-6,12,-13,-38,16
COc1ccc(C2=NN(C(=O)c3ccccc3)C(c3cccc([N+](=O)[O-])c3)C2)cc1 (stereo unspecified),.,.,28,-4,-6,9
CCN1C/C(=C\c2cccc([N+](=O)[O-])c2)C(=O)/C(=C/c2cccc([N+](=O)[O-])c2)C1,.,.,0,93*,91*,-92
COc1ccccc1C(CC(=O)c1ccccc1)C(=O)c1ccccc1 (stereo unspecified),.,.,-2,.,.,.
Cc1ccnc(NC(=O)c2sc3ccccc3c2Cl)c1,.,.,.,5,61*,-2
SMILES,esBAF inh,Statin myotox sup,Wnt act,TRPM1 prom inh,EBV LMP1 NFkB,MITF TRPM1 HTS
CCN(CC(=O)Nc1ccc2c(c1)OCCO2)C(=O)CCc1ccc(OC)cc1,-10,3,2,2,-15,2
O=C(CN1CCN(C(=O)c2ccc(-c3nc4ccccc4s3)o2)CC1)Nc1ccc(F)cc1,59*,5,26,11,5,-10
Cc1ccc(C(=O)Sc2cccccc2=O)cc1,-52,-21,-10,83*,-19,-82
Cc1ccc(-c2nnc(-c3ccccc3)c(-c3ccccc3)n2)cc1,.,.,-2,-13,-1,12
C[C@@H]1CN([C@H](C)CO)C(=O)Cc2cc(NC(=O)Nc3ccc4c(c3)OCO4)ccc2O[C@@H]1CN(C)S(C)(=O)=O,5,-7,.,.,.,.
Brc1ccc(-c2cnc(-c3cccs3)o2)cc1,67*,.,.,-43,-34,.
CCOC(=O)C1CCN(c2ncnc3c2cnn3-c2ccc(Cl)cc2)CC1,.,.,.,29,25,-30
COc1ccc(-c2ccc3c(c2)O[C@H](CN(C)C(=O)Nc2ccccc2F)[C@@H](C)CN([C@@H](C)CO)S3(=O)=O)cc1,-3,5,.,.,.,.
O=C(Cn1cc(CNC(=O)C2CCCCC2)nn1)Nc1cc(C(F)(F)F)ccc1Cl,4,-11,1,-7,42*,7
C=CCNC(=S)NNC(=O)COc1ccc(Br)cc1,.,.,-1,-1,-6,4
C[C@@H]1CN([C@H](C)CO)C(=O)c2cccc(NC(=O)Nc3ccccc3)c2O[C@@H]1CN(C)S(=O)(=O)c1ccccc1,3,65*,.,.,.,.
O=C(NCCc1cccs1)c1ccc(Cl)cc1,.,.,10,-27,9,24
CCOc1ccccc1NC(=O)Nc1ccc2c(c1)OCO2,.,.,7,-21,1,22
O=C1C=C(c2cccc(Cl)c2)C[C@@H](c2ccc3c(c2)OCO3)C1,-34,134*,1,7,-3,-3
[O-][n+]1c(/C=C/c2ccccc2)ccc2ccccc21,1,17,37*,-25,-16,21
Cc1noc(C)c1S(=O)(=O)N(C)C[C@H]1OCCCC[C@@H](C)Oc2ccc(NS(=O)(=O)c3cn(C)cn3)cc2C(=O)N([C@H](C)CO)C[C@@H]1C,3,8,-1,.,0,.
COCCn1nnnc1C(c1ccccc1)N1CCN(Cc2ccc3c(c2)OCO3)CC1 (stereo unspecified),-4,108*,.,-8,1,8
COc1ccc(-c2csc(NC(CO)c3nc4ccccc4n3Cc3ccc(C)cc3)n2)cc1 (stereo unspecified),39,0,7,-10,-7,14
Cc1ccc(-n2c(C)nnc2SCC(=O)N2CCOCC2)cc1,1,5,-3,7,-7,-6
COc1cc(C2CC(=O)c3c([nH]c(C(=O)OCCOC(C)C)c3C)C2)cc(OC)c1OC (stereo unspecified),-14,-26,-5,40,17,-41
C#CCN1C(=O)S/C(=C\c2ccc(-c3ccc(C(=O)O)cc3C)o2)C1=O,86*,-6,16,-46,-14,47
COc1ccc2nc(NC(=O)c3ccc(NS(=O)(=O)c4cccs4)cc3)sc2c1,.,.,.,-15,4,14
O=C(CN1CCN(S(=O)(=O)c2ccc(F)cc2)CC1)Nc1cccc(C(F)(F)F)c1,-2,-35,-6,-2,74*,4
Cc1cc(/C=c2/sc3nc4ccccc4n3c2=O)c(C)n1-c1ccccn1,-79,-98,.,86*,56*,-85
CC(=O)c1cc(C(=O)Nc2ccc3ccccc3c2)c(C)o1,-3,8,-1,14,9,-14

# Screens from PubChem.
